Measured values: the supplement of paper PMC6555819

The sequences below were run on PXR homodimer (NR concentration 270 nM) (assay: PBM binding z-score (relative to random genomic background probes); higher = stronger binding; sequences stand for … in GC…GCGATTGACAGCGTAGAATGAAGG).
Outline: (§1)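 On custom Agilent 4×180K arrays, double-stranded probes with 34-nt variable regions carried direct-repeat seeds, single-nucleotide variants, half-site ablations or random human genomic background. Ligand-free nuclear receptor dimers were applied for 1 h, and binding was read with antibodies against each partner (one per run). Binding z-scores come from regression-normalized fluorescence, with the random background probes as reference.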

Row | Sequence | PBM binding z-score
1 | CCAGACAGGTGAGAAGGGAACTCAGCCTCGATTA | 0.169
2 | ACTCGGAGGACAAAGGTCTGAGCTACGCCAGTGA | -0.379
3 | ACCTCTAGGTAACCAAGTTCAGTGAATGCCGAAC | 1.47
4 | AATACAGGGTCATCGTAGGCCGGAGTACGCACAG | 0.419
5 | CCACCAAGGTGAACAAGGTCGTTGATTACTATTC | 2.75
6 | CCGAGTAGGTTATGGCGCATTCAGGCAACGGTGA | -0.0371
7 | ACTTACGGGTCAACGAGGGTATAGCACGCGTATA | 1.09
8 | CGTCCAAGGTCAGAGAGGTCAGTCAATGCCGAGT | 12.6
9 | CAAACTAGGTCAAGAGGTTAAAGTCCGCTTCCCG | 0.622
10 | TCTAGCAGGCCAGAGAGTCACTCAAGAGGTACGG | -0.71
11 | TCTTTTAGATCAAAGGTTAAGAAAGCCGAAGCCT | 0.154
12 | CAAACTTGGTCAAGGTCAAAGTCGGTTTGTGCCA | 1.54
13 | GCGACTGTGGCATCAGCAGGTTACCATAACTTAA | -0.227
14 | ATCGAAAGGTCGAGGAGAGTATAGAGAAAGGGAA | 0.36
15 | CATACAGGGTCAGCTAGGCCACAGTAGGGACGGC | 0.181
16 | TCATATAGGAAAATGCTAGGTGAAAGTCCGATCT | 0.397
17 | CCTCGGAGGACAGAACGTCAGAGCTGTCCGCTTT | -0.765
18 | CCGACTGGGGCATAAGGTTACCATGAGCCAGCCC | -0.667
19 | TCTTGTAGATCAAGCAGGTTTAGAAAGCCTGAGT | -0.0713
20 | GGAACGAGGGCAAGTTGATGGCAGAGTTTGATGG | 0.748

Row | Sequence | PBM binding z-score
21 | CCTCGGAGGACAACAGGTGGTCAGAGCTGCCAGA | -0.589
22 | TCGAGTAGGTTCCCAATGGGGCATTCAGCTTTCT | -1.24
23 | TCGAATAGGTTAGTCGGGGCATTCAGCCAACATA | 0.0716
24 | TCGAGTAGGTTACCAATGGGGTATTCAGCTTTCT | -0.757
25 | CAAACTAGTTCAAGGTCAAAGTCGGTTTGTGCCA | 3.52
26 | CGAACTAGGTCATCCAGGACAGCGAATACATTGA | 1.09
27 | ATACCAAAGTGATCGTGAGGTCGTTGATACTAAC | 1.59
28 | ACCTCTAGGTAAGACTCAGTTCAGTGAAGAACGC | 0.515
29 | TCATATAGGTAAAATGTGAAAGTCGGTGTGGTAA | 0.248
30 | CCGACTGGGGCAGAAAGGTTACCATCCCATCCGG | -0.375
31 | TGGAGTAGGTTAGGGGCATTCAGAATGGCGTCGA | 1.43
32 | CCTACTGGGCCAAAGTCATTGATCAGTCAAAGCA | -0.623
33 | ATTCGGAGGACAAAGGTCAGAGCTACGCCAGTGA | 0.477
34 | ATACCAAGGTGATCGTGAGGTCGTTGAGACTAAC | 1.28
35 | GCTAGCAGGCCAGTTGGGTCACTCAATGACGGGC | -0.643
36 | CCTACTGGGCCCAAAAGGTCATTGATGCCGATAA | 1.92
37 | AGAACGAGGGCACGATGAGTTGATAGCAGAGTAG | 0.453
38 | TCATATAAGTAATACAGGTGAAAGTCGGCATCTA | 0.782
39 | ATCGAAATGTCGACGAGGTGAGTATACACCGTTT | 0.0399
40 | TCTCGGAGGACACGAAAGGTCAGAGCTCGACATC | 0.404

Each sequence was assayed on RARa:RXR (NR concentration 270 nM, RXRa partner concentration 90 nM) in the same assay as above.
Outline: as §1

Row | Sequence | PBM binding z-score
41 | CCAGACAGGTGAGAAGGGAACTCAGCCTCGATTA | -0.0265
42 | ACTCGGAGGACAAAGGTCTGAGCTACGCCAGTGA | -0.531
43 | ACCTCTAGGTAACCAAGTTCAGTGAATGCCGAAC | 0.453
44 | AATACAGGGTCATCGTAGGCCGGAGTACGCACAG | 4.74
45 | CCACCAAGGTGAACAAGGTCGTTGATTACTATTC | 2.58
46 | CCGAGTAGGTTATGGCGCATTCAGGCAACGGTGA | 0.131
47 | ACTTACGGGTCAACGAGGGTATAGCACGCGTATA | 4.78
48 | CGTCCAAGGTCAGAGAGGTCAGTCAATGCCGAGT | 5.82
49 | CAAACTAGGTCAAGAGGTTAAAGTCCGCTTCCCG | 4.85
50 | TCTAGCAGGCCAGAGAGTCACTCAAGAGGTACGG | -0.29
51 | TCTTTTAGATCAAAGGTTAAGAAAGCCGAAGCCT | 2.88
52 | CAAACTTGGTCAAGGTCAAAGTCGGTTTGTGCCA | 4.15
53 | GCGACTGTGGCATCAGCAGGTTACCATAACTTAA | 0.0331
54 | ATCGAAAGGTCGAGGAGAGTATAGAGAAAGGGAA | 2.76
55 | CATACAGGGTCAGCTAGGCCACAGTAGGGACGGC | 3.4
56 | TCATATAGGAAAATGCTAGGTGAAAGTCCGATCT | 0.636
57 | CCTCGGAGGACAGAACGTCAGAGCTGTCCGCTTT | -1.04
58 | CCGACTGGGGCATAAGGTTACCATGAGCCAGCCC | 1.16
59 | TCTTGTAGATCAAGCAGGTTTAGAAAGCCTGAGT | -0.152
60 | GGAACGAGGGCAAGTTGATGGCAGAGTTTGATGG | 0.523

Row | Sequence | PBM binding z-score
61 | CCTCGGAGGACAACAGGTGGTCAGAGCTGCCAGA | -0.583
62 | TCGAGTAGGTTCCCAATGGGGCATTCAGCTTTCT | -0.343
63 | TCGAATAGGTTAGTCGGGGCATTCAGCCAACATA | 0.628
64 | TCGAGTAGGTTACCAATGGGGTATTCAGCTTTCT | 0.339
65 | CAAACTAGTTCAAGGTCAAAGTCGGTTTGTGCCA | 5.1
66 | CGAACTAGGTCATCCAGGACAGCGAATACATTGA | 2.33
67 | ATACCAAAGTGATCGTGAGGTCGTTGATACTAAC | 1.59
68 | ACCTCTAGGTAAGACTCAGTTCAGTGAAGAACGC | 0.112
69 | TCATATAGGTAAAATGTGAAAGTCGGTGTGGTAA | 0.634
70 | CCGACTGGGGCAGAAAGGTTACCATCCCATCCGG | 1.61
71 | TGGAGTAGGTTAGGGGCATTCAGAATGGCGTCGA | 0.932
72 | CCTACTGGGCCAAAGTCATTGATCAGTCAAAGCA | -0.335
73 | ATTCGGAGGACAAAGGTCAGAGCTACGCCAGTGA | 4.9
74 | ATACCAAGGTGATCGTGAGGTCGTTGAGACTAAC | 1.91
75 | GCTAGCAGGCCAGTTGGGTCACTCAATGACGGGC | 0.497
76 | CCTACTGGGCCCAAAAGGTCATTGATGCCGATAA | 5.31
77 | AGAACGAGGGCACGATGAGTTGATAGCAGAGTAG | 1.01
78 | TCATATAAGTAATACAGGTGAAAGTCGGCATCTA | 1.1
79 | ATCGAAATGTCGACGAGGTGAGTATACACCGTTT | 0.312
80 | TCTCGGAGGACACGAAAGGTCAGAGCTCGACATC | 4.18
